Screens: PubChem BioAssay, University of Pittsburgh Molecular Library Screening Center
Only a selection was taken, and hits are over-represented in it overall.
HIV RNase H inh-1: HIV-1 RT RNase H inhibitors, primary screen, biochemical, fluorescence | RT-RNase H RNA/DNA duplex cleavage | inhibition, % at 10 µM | actives 1.9% (n = 65,000); in the data active = inhibition above about 50%
HIV RNase H inh-2: HIV-1 RT RNase H inhibitors, retest, confirmation, biochemical. Recombinant RT RNase H, fluorescent RNA/DNA duplex cleavage. AID 651, 2007. actives 39% (n = 1,000). inhibition, % at 10 µM. shares compounds with HIV RNase H inh-1; in the data active = inhibition above about 48%; inconclusive = no clear call, values can overlap the other calls
Large screens that a line does not name were inactive (follow-up assays come after a bar, where shown).

O=C(NC(Cc1ccccc1)C(=O)OCC(=O)N1CCc2ccccc21)c1ccco1 (configuration not stated)	none
Cc1ccccc1N1C(=O)CC(N2CCC(C(N)=O)CC2)C1=O (configuration not stated)	none
COC(=O)c1c(-c2ccc(F)cc2)csc1NC(=O)c1ccco1	none
O=C(NCC1CCCO1)c1cc(-c2ccco2)nc2ccccc12 (configuration not stated)	none
CCCN(CCO)Cc1ccc(F)c(Br)c1	none
Cn1c(=O)c2c(ncn2CCN(CCO)Cc2ccccc2)n(C)c1=O	none
O=C1c2ccccc2CC1Sc1nnc(-c2ccncc2)o1 (configuration not stated)	none
CC(=O)Nc1nnc(S(N)(=O)=O)s1	none
COc1cccc(S(=O)(=O)Nc2ccc(C(=O)N3CCOCC3)cc2)c1	none
NC(=O)c1cc(-c2ccccc2)sc1NC(=O)Cc1ccc(S(=O)(=O)N2CCOCC2)s1	HIV RNase H inh-1 57.9 | HIV RNase H inh-2 66.7
Cc1cccn2c(=O)c3cc(C(=O)N4CCc5ccccc5C4)n(C)c3nc12	none
O=C(CCCn1c(SCC(=O)c2ccc(O)c(O)c2)nc2ccccc2c1=O)NCC1CCCO1 (configuration not stated)	HIV RNase H inh-1 94.8 | HIV RNase H inh-2 71.4
COc1ccc(-c2ccc(-c3noc(-c4ccccc4)n3)c(OC)n2)cc1	none
COc1ccc(-n2nnnc2SCC(=O)N2CCOCC2)cc1	none
Cc1sc2ncnc(OCC(=O)N3CCN(S(=O)(=O)c4ccccc4)CC3)c2c1C	none
CC(=O)OC1CSc2nc3ccccc3n2C1 (configuration not stated)	none
COc1ccc2cc(S(=O)(=O)N3CCOCC3)ccc2c1	none
Cc1ccccc1OCC(O)Cn1c(SC(C)C)nc2c1c(=O)[nH]c(=O)n2C (configuration not stated)	HIV RNase H inh-1 66.7 | HIV RNase H inh-2 inactive
CCn1c(=O)cc(SCC(=O)N2CCOCC2)c2ccccc21	none
CCn1c(=O)cc(SCC(=O)N2CCN(c3ccccc3OC)CC2)c2ccccc21	HIV RNase H inh-1 71 | HIV RNase H inh-2 inactive
Cc1ccc(NC(=O)c2cc(NC(=O)c3ccco3)ccc2N2CCCCC2)cc1	HIV RNase H inh-1 58 | HIV RNase H inh-2 inactive
O=C(Nc1c(C(=O)NCc2ccco2)cnn1-c1ccccc1)c1ccc(F)cc1	none
COC(=O)c1cc(NC2c3ccccc3C(=O)N2CCN2CCOCC2)cc(C(=O)OC)c1 (configuration not stated)	none
Cc1ccc(S(=O)(=O)NCCSc2nnnn2C)cc1	none
CCN1CCN(C(c2cccs2)C(C)NC(=O)C(C)C)CC1 (configuration not stated)	none
CCCc1cc(N2CCCC(C(=O)NCC)C2)n2ncnc2n1 (configuration not stated)	none
CCOC(=O)c1c(C)oc2c1c(C(c1ccncc1)N1CCOCC1)c(O)c1ccccc12 (configuration not stated)	HIV RNase H inh-1 68 | HIV RNase H inh-2 inactive
CCOC(=O)C1(CC)NC(c2cccc(F)c2)C2C(=O)N(CC)C(=O)C21 (configuration not stated)	none
CCOC(=O)c1c(C)c(C(=O)NCCCOC(C)C)c(C)n1C	none
COc1cccc2sc(N3CCN(c4nc5ccccc5s4)CC3)nc12	HIV RNase H inh-1 71 | HIV RNase H inh-2 inconclusive
COc1cccc(-c2n[nH]c(=S)n2Cc2ccco2)c1OC	none
CC(C)CC(C(=O)Nc1ccc2c(c1)OCCO2)N1C(=O)c2ccccc2C1=O (configuration not stated)	none
CC1=C(C)C(=O)NC(Nc2nc(C)c3cc(C)cc(C)c3n2)N1 (configuration not stated)	none
O=C(CCCCCn1c(=S)[nH]c2cc3c(cc2c1=O)OCO3)N1CCN(C(=O)c2ccco2)CC1	none
O=C(c1cc(-c2ccco2)on1)N1CCN(c2ccccc2)CC1	none
CCOC(=O)N1CCN(c2c(F)cc3[nH]c(=S)[nH]c3c2Br)CC1	none
CCCCC(CCC(=O)Nc1ccc(C(=O)OC)cc1)C(=O)O (configuration not stated)	none
Cc1ccc(NC(=O)Cn2nnc(C(=O)Nc3ccc(C)c(C)c3)c2N)cc1	HIV RNase H inh-1 67 | HIV RNase H inh-2 59
COc1ccc(OC)c(/C=N/c2oc(-c3ccco3)c(-c3ccco3)c2C#N)c1	HIV RNase H inh-1 57.6 | HIV RNase H inh-2 65.6
CCCCn1c(CN2CCN(C(=O)c3ccco3)CC2)nc2c1c(=O)n(C)c(=O)n2C	none
Cc1cc(O)c(C(C)C)cc1NS(=O)(=O)c1ccccc1	none
CCN(CCO)C(=O)C12CCC(C)(C(=O)C1)C2(C)C (configuration not stated)	none
O=C(CN1C(=O)c2ccccc2S1(=O)=O)Nc1cccnc1	none
CC1CC(C)CN(CCCNC(=O)CNC(=O)Cn2ccc3ccccc3c2=O)C1 (configuration not stated)	none
COc1ccc(CCNC(=O)c2ccc3c(=O)n(Cc4ccco4)c(=S)[nH]c3c2)cc1OC	none
NC(=O)c1cnn2c(C(F)(F)F)cc(-c3ccc(F)cc3)nc12	none
O=C1c2ccccc2C(=O)N1Cc1nc2ccccc2c(=O)n1CCCN1CCOCC1	none
Cc1ccccc1N1C(=O)CC(Sc2nnc(-c3ccccc3)o2)C1=O (configuration not stated)	HIV RNase H inh-1 57.6 | HIV RNase H inh-2 inactive
COc1ccc(CCN(C)CCCC(C#N)(c2ccc(OC)c(OC)c2)C(C)C)cc1OC (configuration not stated)	none
CCCN1CCC(N(C)CCc2ccc(OC)c(OC)c2)CC1	none
Cc1onc(-c2ccccc2)c1C(=O)N1CCCSC1=Nc1ccccc1	none
CCOC(=O)c1nc(N)c(=O)n(-c2ccccc2)n1	none
CC(=O)NC(Cc1ccc(F)cc1)C(=O)N1CCN(C(=O)NCc2ccccc2)CC1 (configuration not stated)	none
Cc1ccc2oc(=O)c3cnn(CC(=O)NC4CCCCC4C)c3c2c1 (configuration not stated)	none
CN(C)c1nc(Oc2ccc(N)cc2)nc(N(C)C)n1	none
Cc1cccc(-c2nc(CN3CCCC(C(=O)NC4CCCCC4)C3)c(C)o2)c1 (configuration not stated)	none
CCn1c(SCC(=O)Nc2nc(C)c(C(=O)OC)s2)nnc1C(C)C	none
Nc1c(C(=O)NC2CCCC2)c2nc3ccccc3nc2n1/N=C/c1cccnc1	none
Cc1cc(C)cc(OCC(=O)Nc2nonc2NC(=O)COc2cc(C)cc(C)c2)c1	HIV RNase H inh-1 78 | HIV RNase H inh-2 67
O=C(CSc1ncnc2c1nnn2Cc1ccccc1F)N1CCN(c2ccccc2)CC1	none
CC(C)N1C(=O)C2C(c3ccccc3O)NC(C)(C(=O)O)C2C1=O (configuration not stated)	none
S=c1[nH]nc(-c2ccco2)n1C1CCCCC1	none
COc1ccc(CNC(=O)C2CCCN2S(=O)(=O)c2ccccc2)cc1 (configuration not stated)	none
COc1ccc2c(c1)S/C(=C\C(=O)c1ccncc1)N2C	HIV RNase H inh-1 66.6 | HIV RNase H inh-2 inactive
COc1ccc(NC(=O)C2CCCCN2CC(=O)OCc2ccccc2)cc1OC (configuration not stated)	none
CCCCn1c(CN2C(=O)c3ccccc3C2=O)nc2ccccc2c1=O	HIV RNase H inh-1 90 | HIV RNase H inh-2 54
COc1ccccc1NC(=O)CN1CCN(CC(=O)Nc2ccc3c(c2)OCCO3)CC1	none
CC(C)OC(=O)c1nn2c(C(F)(F)F)cc(-c3ccc(Br)o3)nc2c1Br	HIV RNase H inh-1 66.5 | HIV RNase H inh-2 inactive
Cc1csc2ncc(C(=O)NCc3ccccn3)c(=O)n12	none
O=C(c1ccco1)N1CCN(/C(=N/S(=O)(=O)c2cccs2)c2ccccc2Cl)CC1	none
CCN(CC)C(=O)C1CCN(S(=O)(=O)c2ccc(C3CNC(=O)C3)cc2)CC1 (configuration not stated)	none
O=C1CC(Sc2nnc(-c3ccccc3)o2)C(=O)N1c1ccccc1 (configuration not stated)	HIV RNase H inh-1 52.0 | HIV RNase H inh-2 inactive
COC(=O)c1cc(OC)c(OC)cc1NC(=O)c1ccoc1C	none
C=CCn1c(SCCCc2ccccc2)nc2c1c(=O)[nH]c(=O)n2C	none
CN1/C(=C\C(=O)c2cccs2)Sc2ccccc21	none
CCCC(c1nnnn1CCOC)N1CCN(c2cccc(OC)c2)CC1 (configuration not stated)	none
Cc1cc(C)n(-c2nc3c(c(=O)[nH]c(=O)n3C)n2CC(O)COc2ccccc2)n1 (configuration not stated)	none
O=C(c1nn2c(C(F)(F)F)cc(-c3ccco3)nc2c1Br)N1CCCc2ccccc21	none
Cc1nc(SCN2C(=O)c3ccccc3C2=O)n[nH]1	none
